EBI2 antag = EBI2 (human) antagonism; 360,000 tested, 0.81% active; inhibition, % at 5 µM; P32249; EBI2 beta-arrestin recruitment, luminescence, 7a,25-OHC stimulated; in the data active means inhibition above about 38%;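 further: enzyme fragment complementation signal reports receptor beta-arrestin coupling in cells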
Target sequence (P32249 whole entry, looked up, the tested form may be a part): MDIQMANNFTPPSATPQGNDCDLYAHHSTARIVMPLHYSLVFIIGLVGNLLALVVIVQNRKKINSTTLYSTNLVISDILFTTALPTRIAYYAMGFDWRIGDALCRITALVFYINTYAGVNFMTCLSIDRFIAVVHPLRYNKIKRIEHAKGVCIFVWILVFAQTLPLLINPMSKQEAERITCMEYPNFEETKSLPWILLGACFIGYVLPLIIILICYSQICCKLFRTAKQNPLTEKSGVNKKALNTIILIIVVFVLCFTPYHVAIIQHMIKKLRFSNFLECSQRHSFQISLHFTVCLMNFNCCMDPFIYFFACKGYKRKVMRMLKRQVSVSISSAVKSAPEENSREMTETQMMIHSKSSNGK
AHR act = human AHR activation; activation, % at 5 µM; 320,000 tested, 2.5% active; P35869; AHR-responsive luciferase reporter cells, luminescence; AID 2796; in the data active means activation above about 47%
SENP8 block-1 = inhibitors of human SENP8 protease; Q96LD8; purified SENP8, Z-RLRGG-aminoluciferin cleavage, luminescence; inhibition, % at 10 µM; 330,000 tested, 1.2% active; in the data active means inhibition above about 50%
Target sequence (Q96LD8 whole entry, looked up): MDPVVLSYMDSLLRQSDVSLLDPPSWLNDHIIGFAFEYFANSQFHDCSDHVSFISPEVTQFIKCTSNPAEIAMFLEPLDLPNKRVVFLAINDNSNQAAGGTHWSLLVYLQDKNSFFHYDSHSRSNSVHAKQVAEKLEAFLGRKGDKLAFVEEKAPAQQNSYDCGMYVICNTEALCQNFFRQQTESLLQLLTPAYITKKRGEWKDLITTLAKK
SENP8 block-2 = blocks human SENP8 cleavage of Nedd8 substrate | Q96LD8 | recombinant SENP8, Nedd8 substrate fluorescence | inhibition, % at 20 µM | 360,000 tested, 0.64% active | AID 602440; in the data active means inhibition mostly above about 40%, no sharp cut-off; inactive means mostly below about 27%
SENP7 block = SENP7 protease inhibition | Q9BQF6 | recombinant SENP7, Z-RLRGG-aminoluciferin luminescence, 40 min | inhibition, % at 5 µM | 330,000 tested, 1.5% active;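 active means inhibition above about 50% at the single test dose, limit read from the data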
SENP6 inh = blocks the human protease SENP6. Q9GZR1. Recombinant SENP6 catalytic domain, aminoluciferin luminescence. inhibition, % at 10 µM. 330,000 tested, 1.8% active. AID 2599;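 active means inhibition above about 50% at the single tested dose, limit read from the data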
SENP8 confirm = confirmation of human SENP8 protease inhibitors; 6,200 tested, 40% active; inhibition, % at 12.5 µM; Recombinant SENP8, Z-RLRGG-aminoluciferin luminescence, 60 min; shares compounds with SENP7 block;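 active means mean inhibition across replicates above about 50%, limit read from the data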
SENP6 conf = confirmation of human SENP6 protease inhibitors | AID 488915 | 6,200 tested, 58% active | recombinant SENP6, Z-RLRGG-aminoluciferin luminescence | inhibition, % at 12.5 µM | shares compounds with SENP7 block
SENP7 confirm = confirmation of human SENP7 protease inhibitors; shares compounds with SENP7 block; 6,200 tested, 69% active; AID 488917; recombinant SENP7, Z-RLRGG-aminoluciferin luminescence, 40 min; inhibition, % at 12.5 µM
Casp3 select = caspase-3 inhibition (SENP selectivity assay). shares compounds with SENP7 block. purified caspase-3, Z-DEVD-aminoluciferin luminescence, 60 min. 6,200 tested, 60% active. inhibition, % at 12.5 µM. AID 488918;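 active means mean inhibition above about 50%, limit read from the data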
Luc interf = counter-screen for SENP inhibitors: luminescence interference. shares compounds with SENP7 block. Pre-incubated SENP8/Z-RLRGG-aminoluciferin, luciferase luminescence interference. inhibition, % at 12.5 µM. 6,200 tested, 39% active. AID 488919;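 active means mean inhibition above about 50% when retested at one dose, limit read from the data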
A number is an active result. Hits are enriched below; roughly 5% of the tested compounds scored in any of these assays.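 How the source made its calls, unless noted: active means mean inhibition above about 50% in the one-dose retest (limit read from the data); inactive means the rest.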

O=C(O)C1C=Cc2ccccc2N1C(=O)c1ccccc1 (configuration not stated) (tested in a mixture with another compound) was read as EBI2 antag inactive and SENP8 block-2 inactive.
`Cc1ccc(-n2nnc(-c3nccs3)n2)cc1` gave EBI2 antag inactive, AHR act inactive, SENP8 block-1 94, SENP8 block-2 inactive, SENP7 block 98, SENP6 inh 94, SENP8 confirm 97, SENP6 conf 97, SENP7 confirm 101, Casp3 select 97 and Luc interf 94.
Cc1cccc(-c2noc(-c3cc4ccccc4oc3=O)n2)c1 was read as EBI2 antag inactive, AHR act inactive, SENP8 block-1 inactive, SENP8 block-2 inactive, SENP7 block 81.5, SENP6 inh inactive, SENP8 confirm inactive, SENP6 conf inactive, SENP7 confirm inactive, Casp3 select inactive and Luc interf inactive.
`N#C/C(=C(/O)c1ccc([N+](=O)[O-])o1)c1nc2ccccc2[nH]1` gave EBI2 antag inactive, AHR act inactive, SENP8 block-1 inactive, SENP8 block-2 inactive, SENP7 block inactive, SENP6 inh 66, SENP8 confirm inactive, SENP6 conf inactive, SENP7 confirm inactive, Casp3 select inactive and Luc interf inactive.
Screening Oc1ccc(NCc2cccc(OCc3ccccc3)c2)cc1 returned EBI2 antag inactive, AHR act inactive, SENP8 block-1 inactive, SENP8 block-2 43, SENP7 block inactive, SENP6 inh 69, SENP8 confirm inactive, SENP6 conf inactive, SENP7 confirm inactive, Casp3 select inactive and Luc interf inactive.
`Cc1c(C)c2ccc(OCC(=O)Nc3ccccn3)c(C)c2oc1=O` gave EBI2 antag inactive, AHR act inactive, SENP8 block-1 92.2, SENP8 block-2 inactive, SENP7 block 100.5, SENP6 inh 97.6, SENP8 confirm 58.6, SENP6 conf 88.5, SENP7 confirm inactive, Casp3 select 92.6 and Luc interf inactive.
For Cc1ccc(NC(=O)CN2C(=O)CSc3ccc(S(=O)(=O)N4CCCCC4)cc32)cc1 the results were EBI2 antag inactive, AHR act inactive, SENP8 block-1 inactive, SENP8 block-2 inactive, SENP7 block inactive and SENP6 inh inactive.
For O=c1c2c([nH]c3ccc(Br)cc13)CCCC2 the results were EBI2 antag inactive, AHR act inactive, SENP8 block-1 inactive, SENP8 block-2 inactive, SENP7 block inactive and SENP6 inh inactive.
For O=C(Nc1cccc(C(=O)O)c1)Nc1ccc2c(c1)OCO2 the results were EBI2 antag inactive, AHR act inactive, SENP8 block-1 92, SENP8 block-2 inactive, SENP7 block 100, SENP6 inh 96, SENP8 confirm 97, SENP6 conf 97, SENP7 confirm 101, Casp3 select 93 and Luc interf 96.
For COc1ccccc1CN1CCNC(=O)C1CC(=O)NC1CCCCCC1 (configuration not stated) the results were EBI2 antag inactive, AHR act inactive, SENP8 block-1 inactive, SENP8 block-2 inactive, SENP7 block inactive and SENP6 inh inactive.
Screening CC(=O)Nc1ccc(NC(=O)c2ccc(-c3ccccc3Cl)o2)cc1 returned EBI2 antag inactive, SENP8 block-1 inactive, SENP8 block-2 inactive, SENP7 block inactive and SENP6 inh inactive.
Screening CC(=O)Nc1nc(COc2ccc3ccccc3c2)cs1 returned EBI2 antag inactive, AHR act inactive, SENP8 block-1 inactive, SENP8 block-2 inactive, SENP7 block 62, SENP6 inh 62, SENP8 confirm inactive, SENP6 conf inactive, SENP7 confirm 81 and Luc interf inactive.
For Cc1ccccc1C(=O)O/N=C(\N)Cc1cccs1 the results were EBI2 antag inactive, AHR act inactive, SENP8 block-1 inactive, SENP8 block-2 inactive, SENP7 block 60.6, SENP6 inh 50.6, SENP8 confirm 52.2, SENP6 conf inactive, SENP7 confirm 81.3, Casp3 select 75.5 and Luc interf 55.1.
Screening COc1ccc(C(=O)C2CCCN(C(=O)Cn3nc(C)cc3C)C2)cc1F (configuration not stated) returned EBI2 antag inactive, AHR act inactive, SENP8 block-1 inactive, SENP8 block-2 inactive, SENP7 block inactive and SENP6 inh inactive.
For O=C(Nc1scc(-c2ccc(F)cc2)c1C(=O)O)c1ccco1 the results were EBI2 antag inactive, AHR act inactive, SENP8 block-1 71, SENP8 block-2 inactive, SENP7 block inactive, SENP6 inh 86, SENP8 confirm inactive, SENP6 conf 77, SENP7 confirm 93, Casp3 select 87 and Luc interf 81.
`O=C(Nc1cc(C(F)(F)F)ccc1Cl)C(Sc1nnc(-c2cccs2)o1)c1ccccc1` (configuration not stated) gave EBI2 antag inactive, AHR act inactive, SENP8 block-1 75.7, SENP8 block-2 inactive, SENP7 block inactive, SENP6 inh 81.4, SENP8 confirm inactive, SENP6 conf inactive, SENP7 confirm inactive, Casp3 select inactive and Luc interf inactive.
For CCOC(=O)Cc1csc(SCC(=O)Nc2cc(Cl)ccc2Oc2ccccc2)n1 the results were EBI2 antag inactive, AHR act inactive, SENP8 block-1 inactive, SENP8 block-2 inactive, SENP7 block inactive and SENP6 inh inactive.
`CCc1ccc(NC(=O)NCCCN2CCCC2=O)cc1` gave EBI2 antag inactive, AHR act inactive, SENP8 block-1 inactive, SENP8 block-2 inactive, SENP7 block inactive and SENP6 inh inactive.
For COc1ccc(/C=C/C(=O)NCC(=O)N/N=C/c2cc(Br)ccc2OC)cc1 the results were EBI2 antag inactive, AHR act inactive, SENP8 block-1 inactive, SENP8 block-2 inactive, SENP7 block 84.1, SENP6 inh inactive, SENP8 confirm inactive, SENP6 conf inactive, SENP7 confirm inactive, Casp3 select inactive and Luc interf inactive.
For CCOC(=O)c1cc(C(=O)Nc2cccc(C)c2)nn1C the results were EBI2 antag inactive, AHR act inactive, SENP8 block-1 inactive, SENP8 block-2 inactive, SENP7 block 59.3, SENP6 inh inactive, SENP8 confirm inactive, SENP6 conf inactive, SENP7 confirm 78.5, Casp3 select 72.4 and Luc interf 58.1.
Screening CCCc1ccc(-c2ccc(C(=O)O)cc2)nc1 returned EBI2 antag inactive, AHR act inactive, SENP8 block-1 59, SENP8 block-2 inactive, SENP7 block 67, SENP6 inh 69, SENP8 confirm 70, SENP6 conf 66, SENP7 confirm 90, Casp3 select 73 and Luc interf 70.
